From the supplement of paper PMC11732987, “Enantioselective OTUD7B fragment discovery through chemoproteomics screening and high-throughput optimisation” (Communications Chemistry, 2025)

How the values were obtained:
Experiment in all cases: log2 ratio of Biotin-Ahx-Ub-VS probe labelling (fragment/DMSO); higher = less target engagement (more negative = stronger competition), active = hit call of the paper (q ≤ 0.05, log2 ratio ≤ -1)
Details in all cases: compound concentration: 200 uM; treatment time: 3 h
USP9X = USP9X (UniProt Q93008)
Chain of USP9X (Q93008 whole entry, the tested form may be a part): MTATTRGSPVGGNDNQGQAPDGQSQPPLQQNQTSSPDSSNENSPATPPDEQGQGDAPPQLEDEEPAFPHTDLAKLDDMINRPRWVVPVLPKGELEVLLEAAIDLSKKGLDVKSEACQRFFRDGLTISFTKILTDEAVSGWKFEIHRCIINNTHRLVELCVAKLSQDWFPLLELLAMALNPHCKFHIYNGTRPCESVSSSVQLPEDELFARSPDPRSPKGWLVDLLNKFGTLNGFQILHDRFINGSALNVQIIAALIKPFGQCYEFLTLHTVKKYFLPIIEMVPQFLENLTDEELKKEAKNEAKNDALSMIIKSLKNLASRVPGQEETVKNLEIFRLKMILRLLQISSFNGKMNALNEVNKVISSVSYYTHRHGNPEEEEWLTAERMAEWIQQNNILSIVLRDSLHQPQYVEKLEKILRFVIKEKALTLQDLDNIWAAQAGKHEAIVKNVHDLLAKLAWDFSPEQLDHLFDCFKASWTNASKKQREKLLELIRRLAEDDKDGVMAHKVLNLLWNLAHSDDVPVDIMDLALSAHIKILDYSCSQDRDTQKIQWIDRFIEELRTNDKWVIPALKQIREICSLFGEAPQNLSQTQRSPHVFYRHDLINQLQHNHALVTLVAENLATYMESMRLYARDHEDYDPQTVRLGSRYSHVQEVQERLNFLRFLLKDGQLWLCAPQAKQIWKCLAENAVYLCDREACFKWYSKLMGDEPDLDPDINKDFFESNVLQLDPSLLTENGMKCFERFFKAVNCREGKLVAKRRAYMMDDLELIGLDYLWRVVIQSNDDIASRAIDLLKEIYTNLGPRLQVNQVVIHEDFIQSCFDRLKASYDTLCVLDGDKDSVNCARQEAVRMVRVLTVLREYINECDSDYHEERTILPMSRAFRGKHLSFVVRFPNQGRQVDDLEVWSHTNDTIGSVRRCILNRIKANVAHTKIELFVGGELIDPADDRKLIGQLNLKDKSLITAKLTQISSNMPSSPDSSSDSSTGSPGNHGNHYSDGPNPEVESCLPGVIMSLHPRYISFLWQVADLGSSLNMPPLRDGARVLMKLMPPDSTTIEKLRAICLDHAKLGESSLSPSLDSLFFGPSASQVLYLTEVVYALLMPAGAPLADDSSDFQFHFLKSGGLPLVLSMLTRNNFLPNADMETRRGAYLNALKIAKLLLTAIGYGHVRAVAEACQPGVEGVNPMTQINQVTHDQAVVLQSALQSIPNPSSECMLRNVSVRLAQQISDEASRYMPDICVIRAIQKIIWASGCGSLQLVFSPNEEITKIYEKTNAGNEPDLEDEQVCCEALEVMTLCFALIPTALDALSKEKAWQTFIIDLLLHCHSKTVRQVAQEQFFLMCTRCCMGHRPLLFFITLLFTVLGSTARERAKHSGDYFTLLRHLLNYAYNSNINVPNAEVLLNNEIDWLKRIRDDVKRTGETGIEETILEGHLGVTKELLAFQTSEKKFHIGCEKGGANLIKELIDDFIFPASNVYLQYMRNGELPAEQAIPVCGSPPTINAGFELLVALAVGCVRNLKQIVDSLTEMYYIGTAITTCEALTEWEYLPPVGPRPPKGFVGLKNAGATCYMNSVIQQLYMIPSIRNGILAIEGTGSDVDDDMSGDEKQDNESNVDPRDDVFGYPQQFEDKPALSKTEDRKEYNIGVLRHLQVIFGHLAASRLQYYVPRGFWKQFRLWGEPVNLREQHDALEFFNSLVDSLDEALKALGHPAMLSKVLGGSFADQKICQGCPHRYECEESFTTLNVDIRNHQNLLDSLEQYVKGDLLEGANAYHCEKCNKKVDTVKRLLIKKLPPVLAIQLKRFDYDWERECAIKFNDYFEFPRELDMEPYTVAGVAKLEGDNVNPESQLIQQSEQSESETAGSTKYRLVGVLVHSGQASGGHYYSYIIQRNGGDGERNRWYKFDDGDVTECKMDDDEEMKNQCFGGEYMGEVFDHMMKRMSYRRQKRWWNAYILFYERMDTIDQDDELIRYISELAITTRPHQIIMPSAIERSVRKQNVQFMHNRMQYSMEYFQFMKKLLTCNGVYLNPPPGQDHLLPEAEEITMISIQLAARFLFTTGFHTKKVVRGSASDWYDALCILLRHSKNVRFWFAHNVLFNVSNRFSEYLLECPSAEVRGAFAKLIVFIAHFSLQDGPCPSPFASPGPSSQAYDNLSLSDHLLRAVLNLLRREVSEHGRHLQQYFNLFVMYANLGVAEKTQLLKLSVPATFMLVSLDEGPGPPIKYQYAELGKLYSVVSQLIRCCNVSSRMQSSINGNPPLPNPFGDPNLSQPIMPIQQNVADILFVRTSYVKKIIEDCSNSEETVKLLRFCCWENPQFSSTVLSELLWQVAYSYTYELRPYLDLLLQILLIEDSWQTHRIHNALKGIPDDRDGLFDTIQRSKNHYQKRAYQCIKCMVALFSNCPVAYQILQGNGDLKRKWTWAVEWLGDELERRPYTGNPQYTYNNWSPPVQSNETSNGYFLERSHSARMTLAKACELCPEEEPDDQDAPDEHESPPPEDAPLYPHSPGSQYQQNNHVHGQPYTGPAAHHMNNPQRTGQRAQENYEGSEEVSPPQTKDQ
How it was run: (§1)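 Labelled DUBs from HEK293T lysate were NeutrAvidin-enriched, digested with LysC and trypsin, and run by diaPASEF LC-MS/MS. Before that, each 495 µg sample in Tris/CHAPS/IGEPAL buffer with protease inhibitors was treated in triplicate with fragment at 200 µM or vehicle for 3 h, then with Biotin-Ahx-Ub-VS at 0.5 µM final for 1 h. Values are average log2 ratios of fragment over vehicle by unpaired t-test, based on global-median-normalised Spectronaut label-free quantities from proteins with ≥2 unique peptides.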

UniProt O00487 = biological target: UniProt O00487
How it was run: as §1

UniProt O00507 = biological target: UniProt O00507
Chain of UniProt O00507 (O00507 whole entry): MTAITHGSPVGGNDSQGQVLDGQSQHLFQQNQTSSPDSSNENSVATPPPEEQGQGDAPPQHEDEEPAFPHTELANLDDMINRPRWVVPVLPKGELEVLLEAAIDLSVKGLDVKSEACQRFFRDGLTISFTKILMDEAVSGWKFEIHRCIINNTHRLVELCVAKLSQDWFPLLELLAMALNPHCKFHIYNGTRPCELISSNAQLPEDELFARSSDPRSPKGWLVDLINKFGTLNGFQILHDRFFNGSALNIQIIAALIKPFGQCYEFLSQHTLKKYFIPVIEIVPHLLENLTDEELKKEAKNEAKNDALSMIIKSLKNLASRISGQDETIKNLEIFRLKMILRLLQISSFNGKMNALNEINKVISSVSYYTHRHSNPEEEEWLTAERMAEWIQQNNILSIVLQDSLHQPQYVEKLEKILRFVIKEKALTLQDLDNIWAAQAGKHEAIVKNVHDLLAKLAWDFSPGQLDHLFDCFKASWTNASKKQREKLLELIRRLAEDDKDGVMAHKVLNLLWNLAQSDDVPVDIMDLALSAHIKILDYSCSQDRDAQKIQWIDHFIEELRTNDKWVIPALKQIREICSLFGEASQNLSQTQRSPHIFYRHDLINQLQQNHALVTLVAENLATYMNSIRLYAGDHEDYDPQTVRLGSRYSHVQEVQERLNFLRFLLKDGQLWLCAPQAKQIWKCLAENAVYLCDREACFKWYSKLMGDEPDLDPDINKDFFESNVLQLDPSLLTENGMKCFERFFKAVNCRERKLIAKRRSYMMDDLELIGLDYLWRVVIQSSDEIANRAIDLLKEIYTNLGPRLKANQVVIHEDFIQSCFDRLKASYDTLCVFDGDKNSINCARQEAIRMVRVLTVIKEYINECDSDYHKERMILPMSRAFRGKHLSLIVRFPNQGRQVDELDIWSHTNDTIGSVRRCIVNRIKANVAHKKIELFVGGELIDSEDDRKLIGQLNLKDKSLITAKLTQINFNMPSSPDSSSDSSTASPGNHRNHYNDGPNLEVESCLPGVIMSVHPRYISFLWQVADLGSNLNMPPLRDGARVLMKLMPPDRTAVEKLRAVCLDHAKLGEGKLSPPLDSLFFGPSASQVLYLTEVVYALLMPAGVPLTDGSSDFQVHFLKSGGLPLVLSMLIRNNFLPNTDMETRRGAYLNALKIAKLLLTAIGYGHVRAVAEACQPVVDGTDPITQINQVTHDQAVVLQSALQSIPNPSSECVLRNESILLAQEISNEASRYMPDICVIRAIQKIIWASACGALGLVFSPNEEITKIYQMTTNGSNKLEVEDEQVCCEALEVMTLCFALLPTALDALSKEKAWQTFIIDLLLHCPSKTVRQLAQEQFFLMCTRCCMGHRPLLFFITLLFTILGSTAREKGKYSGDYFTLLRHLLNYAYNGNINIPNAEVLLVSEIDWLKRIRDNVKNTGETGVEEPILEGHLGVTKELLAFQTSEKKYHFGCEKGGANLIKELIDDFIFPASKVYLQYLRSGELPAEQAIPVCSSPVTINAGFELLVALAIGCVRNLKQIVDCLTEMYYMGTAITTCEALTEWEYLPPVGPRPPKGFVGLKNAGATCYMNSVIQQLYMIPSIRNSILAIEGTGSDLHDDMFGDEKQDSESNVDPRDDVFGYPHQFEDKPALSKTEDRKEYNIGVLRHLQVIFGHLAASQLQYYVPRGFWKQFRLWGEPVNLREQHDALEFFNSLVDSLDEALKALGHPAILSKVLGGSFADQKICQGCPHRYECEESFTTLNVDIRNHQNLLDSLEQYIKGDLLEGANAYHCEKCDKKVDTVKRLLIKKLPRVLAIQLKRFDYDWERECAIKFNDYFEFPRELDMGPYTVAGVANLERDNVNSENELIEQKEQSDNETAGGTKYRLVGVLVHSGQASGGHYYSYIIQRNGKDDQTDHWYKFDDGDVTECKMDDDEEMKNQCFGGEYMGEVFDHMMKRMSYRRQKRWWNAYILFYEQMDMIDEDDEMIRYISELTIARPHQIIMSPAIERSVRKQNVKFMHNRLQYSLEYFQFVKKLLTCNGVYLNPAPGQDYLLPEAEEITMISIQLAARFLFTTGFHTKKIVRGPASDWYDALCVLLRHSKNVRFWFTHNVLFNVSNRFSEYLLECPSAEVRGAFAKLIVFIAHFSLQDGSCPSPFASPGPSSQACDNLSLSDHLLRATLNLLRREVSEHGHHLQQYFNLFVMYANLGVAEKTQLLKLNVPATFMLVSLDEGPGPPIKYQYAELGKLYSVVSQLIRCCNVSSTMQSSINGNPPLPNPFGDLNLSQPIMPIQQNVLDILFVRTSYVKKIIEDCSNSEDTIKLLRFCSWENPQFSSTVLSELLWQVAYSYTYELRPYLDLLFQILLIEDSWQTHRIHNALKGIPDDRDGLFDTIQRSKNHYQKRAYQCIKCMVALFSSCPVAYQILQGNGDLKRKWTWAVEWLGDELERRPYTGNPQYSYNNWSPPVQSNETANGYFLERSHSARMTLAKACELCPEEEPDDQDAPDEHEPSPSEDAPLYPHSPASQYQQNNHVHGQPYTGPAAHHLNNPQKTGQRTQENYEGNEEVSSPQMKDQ
How it was run: as §1

UniProt P51784 = biological target: UniProt P51784
How it was run: as §1

UniProt Q5T2D3 = biological target: T1, UniProt Q5T2D3
T1 sequence (whole entry): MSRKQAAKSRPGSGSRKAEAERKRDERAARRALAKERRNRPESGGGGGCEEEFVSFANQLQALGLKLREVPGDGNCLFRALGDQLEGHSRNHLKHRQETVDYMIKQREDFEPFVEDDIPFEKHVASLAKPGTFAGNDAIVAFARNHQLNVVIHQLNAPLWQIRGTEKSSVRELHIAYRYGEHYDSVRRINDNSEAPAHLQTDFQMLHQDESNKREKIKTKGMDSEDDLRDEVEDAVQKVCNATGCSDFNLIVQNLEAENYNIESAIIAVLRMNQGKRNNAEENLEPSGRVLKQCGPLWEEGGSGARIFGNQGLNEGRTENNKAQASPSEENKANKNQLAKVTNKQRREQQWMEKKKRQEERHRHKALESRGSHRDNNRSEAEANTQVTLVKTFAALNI
How it was run: as §1

UniProt Q8TE49 = biological target: T2, UniProt Q8TE49
T2 sequence (whole entry): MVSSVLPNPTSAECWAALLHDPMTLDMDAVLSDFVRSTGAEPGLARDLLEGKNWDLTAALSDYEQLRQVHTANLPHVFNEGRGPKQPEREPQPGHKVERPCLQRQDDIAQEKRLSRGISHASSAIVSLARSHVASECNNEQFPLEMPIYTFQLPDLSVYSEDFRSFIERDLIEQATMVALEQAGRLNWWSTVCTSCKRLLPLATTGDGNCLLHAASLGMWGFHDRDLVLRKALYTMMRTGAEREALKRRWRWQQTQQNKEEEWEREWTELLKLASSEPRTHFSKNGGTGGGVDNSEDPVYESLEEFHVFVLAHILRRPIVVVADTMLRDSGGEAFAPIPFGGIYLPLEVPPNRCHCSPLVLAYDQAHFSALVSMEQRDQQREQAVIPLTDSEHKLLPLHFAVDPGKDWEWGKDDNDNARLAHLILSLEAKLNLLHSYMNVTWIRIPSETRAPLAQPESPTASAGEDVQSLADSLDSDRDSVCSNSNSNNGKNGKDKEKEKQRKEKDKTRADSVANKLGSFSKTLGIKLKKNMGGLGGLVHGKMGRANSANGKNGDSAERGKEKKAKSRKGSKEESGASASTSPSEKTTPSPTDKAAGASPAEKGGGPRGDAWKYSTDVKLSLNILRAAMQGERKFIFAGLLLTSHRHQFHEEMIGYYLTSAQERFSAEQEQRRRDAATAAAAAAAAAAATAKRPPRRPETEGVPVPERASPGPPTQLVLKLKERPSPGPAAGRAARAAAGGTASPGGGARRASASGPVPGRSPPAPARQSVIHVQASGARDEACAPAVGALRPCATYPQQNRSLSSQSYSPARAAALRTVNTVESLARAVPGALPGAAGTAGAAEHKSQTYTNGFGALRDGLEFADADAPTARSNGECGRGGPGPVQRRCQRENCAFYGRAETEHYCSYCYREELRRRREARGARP
How it was run: as §1

UniProt Q9P2H5 = biological target: T3, UniProt Q9P2H5
T3 sequence (whole entry): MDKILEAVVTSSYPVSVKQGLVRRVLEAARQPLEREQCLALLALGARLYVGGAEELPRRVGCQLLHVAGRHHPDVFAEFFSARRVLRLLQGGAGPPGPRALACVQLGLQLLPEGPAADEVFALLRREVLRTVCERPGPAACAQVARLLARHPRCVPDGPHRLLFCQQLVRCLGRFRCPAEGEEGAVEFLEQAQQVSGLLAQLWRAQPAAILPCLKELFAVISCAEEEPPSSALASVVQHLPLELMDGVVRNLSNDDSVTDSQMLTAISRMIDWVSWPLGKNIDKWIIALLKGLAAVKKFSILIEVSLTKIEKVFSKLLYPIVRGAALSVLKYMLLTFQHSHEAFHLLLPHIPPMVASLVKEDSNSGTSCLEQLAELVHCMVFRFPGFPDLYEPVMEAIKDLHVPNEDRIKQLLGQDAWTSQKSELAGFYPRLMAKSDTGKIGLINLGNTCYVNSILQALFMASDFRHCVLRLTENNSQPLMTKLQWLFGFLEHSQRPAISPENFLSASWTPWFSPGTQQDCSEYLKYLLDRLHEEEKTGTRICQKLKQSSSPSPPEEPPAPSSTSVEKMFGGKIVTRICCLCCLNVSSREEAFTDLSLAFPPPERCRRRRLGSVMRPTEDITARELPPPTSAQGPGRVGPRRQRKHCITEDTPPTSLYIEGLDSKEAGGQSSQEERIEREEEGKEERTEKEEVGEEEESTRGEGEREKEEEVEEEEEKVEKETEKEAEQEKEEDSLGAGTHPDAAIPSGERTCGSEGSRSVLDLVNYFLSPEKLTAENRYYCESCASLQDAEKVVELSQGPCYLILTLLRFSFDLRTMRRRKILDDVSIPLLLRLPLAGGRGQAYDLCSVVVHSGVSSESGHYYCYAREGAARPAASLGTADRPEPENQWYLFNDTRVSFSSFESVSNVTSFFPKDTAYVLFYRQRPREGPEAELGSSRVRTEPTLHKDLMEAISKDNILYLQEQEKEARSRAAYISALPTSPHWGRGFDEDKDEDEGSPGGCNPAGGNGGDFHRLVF
How it was run: as §1

UniProt Q9UGI0 = biological target: T4, UniProt Q9UGI0
T4 sequence (whole entry): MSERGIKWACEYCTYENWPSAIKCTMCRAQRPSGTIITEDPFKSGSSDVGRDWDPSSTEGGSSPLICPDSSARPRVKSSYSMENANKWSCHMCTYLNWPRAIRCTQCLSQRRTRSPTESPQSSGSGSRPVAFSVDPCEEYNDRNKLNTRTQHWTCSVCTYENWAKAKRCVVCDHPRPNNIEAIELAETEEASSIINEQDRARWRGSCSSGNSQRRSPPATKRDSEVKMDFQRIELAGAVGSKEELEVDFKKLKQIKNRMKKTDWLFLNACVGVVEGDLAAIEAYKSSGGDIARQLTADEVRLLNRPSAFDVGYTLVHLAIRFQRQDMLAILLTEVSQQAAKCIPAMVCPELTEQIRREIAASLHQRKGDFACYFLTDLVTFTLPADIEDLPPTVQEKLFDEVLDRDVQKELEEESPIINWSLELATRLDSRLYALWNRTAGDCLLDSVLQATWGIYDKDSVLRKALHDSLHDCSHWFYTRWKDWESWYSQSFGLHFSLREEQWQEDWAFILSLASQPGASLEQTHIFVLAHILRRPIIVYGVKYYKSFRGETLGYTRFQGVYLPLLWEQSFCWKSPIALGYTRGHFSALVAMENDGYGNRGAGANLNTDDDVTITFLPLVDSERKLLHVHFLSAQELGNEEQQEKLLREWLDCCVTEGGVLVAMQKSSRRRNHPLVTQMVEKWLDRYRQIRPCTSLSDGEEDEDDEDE
How it was run: as §1

YOD1 = biological target: T5, YOD1 (UniProt Q5VVQ6)
T5 sequence (whole entry): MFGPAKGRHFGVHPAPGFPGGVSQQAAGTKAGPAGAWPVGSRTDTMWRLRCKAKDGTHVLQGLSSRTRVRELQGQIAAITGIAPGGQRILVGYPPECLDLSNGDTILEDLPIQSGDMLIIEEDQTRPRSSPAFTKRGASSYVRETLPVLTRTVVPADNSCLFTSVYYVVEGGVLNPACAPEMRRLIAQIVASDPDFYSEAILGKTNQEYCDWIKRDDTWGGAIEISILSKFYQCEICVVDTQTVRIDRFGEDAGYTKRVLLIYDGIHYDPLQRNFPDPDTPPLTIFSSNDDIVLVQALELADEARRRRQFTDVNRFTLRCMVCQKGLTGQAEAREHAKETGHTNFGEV
How it was run: as §1

Measured: log2 ratio of Biotin-Ahx-Ub-VS probe labelling

Cc1ccc(CNC(=O)CCl)nc1C.Cl
inactive: USP9X 0.0101 | UniProt O00487 -0.156 | UniProt O00507 -0.661 | UniProt P51784 0.353 | UniProt Q5T2D3 -0.0639 | UniProt Q8TE49 -0.343 | UniProt Q9P2H5 0.102 | UniProt Q9UGI0 -0.161 | YOD1 -0.259
